VACV mCherry inh: qHTS for Stage-Specific Inhibitors of Vaccinia Orthopoxvirus: mCherry Reporter Primary qHTS; Vaccinia virus mCherry reporter infection, fluorescence; Potency, µM (series often up to 36.5 µM), for inactives: top-dose activity change, negative = inhibition, hits mostly inhibitors; 310,000 compounds, 0.63% hits; calls by dose curve; tested in A549 cells; also: % is scaled to controls: 0 for no effect and ±100 for the full control effect; nearly all actives have a fitted effect of over 35% in size
Pf growth 96h: Primary qHTS for delayed death inhibitors of the malarial parasite plastid, 96 hour incubation. Potency, µM (highest dose often 28.7 µM), for the others: top-dose activity change, negative = inhibition, actives largely listed as inhibitors. P. falciparum luciferase reporter growth, 96 h. 320,000 compounds, 6.9% hits; also: % is scaled to controls: 0 for no effect and ±100 for the full control effect
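Delayed-death screen, second-generation endpoint: infected erythrocytes, 2% hematocrit, 0.05% parasitemia final; 96 hours at 37 C, 5% CO2; luciferase detection reagent; luminescence decrease equals reduced growth.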
NS1 inh: qHTS Assay for Inhibitors of Influenza NS1 Protein Function | Potency, µM (top dose mostly 46.1 µM), without a hit: at the highest dose activity, positive = more growth | 270,000 compounds, 0.4% hits | AID 2326, 2010; calls by dose curve; also: actives are rising curves; nearly all actives have a fitted effect of over 50% in size
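Read-out: OD600 growth recovery of NS1-expressing budding yeast. Cells grown overnight at 30C in -URA glucose medium, washed, resuspended and diluted 1:100 in 2% galactose assay medium, pH 6.0. Same strain lacking NS1 served as positive control.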
VACV Venus inh: qHTS for Stage-Specific Inhibitors of Vaccinia Orthopoxvirus: Venus Reporter Primary qHTS. Vaccinia virus Venus reporter expression, fluorescence. Potency, µM (doses to about 36.5 µM), without a hit: at the top dose activity change, negative = inhibition, hits mostly inhibitors. 330,000 compounds, 0.46% hits; calls by dose curve; tested in A549 cells; also: % is scaled to controls: 0 for no effect and ±100 for the full control effect; nearly all actives have a fitted effect of over 30% in size
Pf growth 48h: Primary qHTS for delayed death inhibitors of the malarial parasite plastid, 48 hour incubation. P. falciparum luciferase growth in erythrocytes, 48 h. Potency, µM (highest dose often 28.7 µM), for the others: at the top dose activity change, negative = inhibition, hits mostly inhibitors. 310,000 compounds, 5.9% hits; also: % is scaled to controls: 0 for no effect and ±100 for the full control effect
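Here the parasites carry a stable luciferase gene and grow inside erythrocytes in Albumax-based RPMI medium with compound for one erythrocytic cycle. Activity is scored as loss of luminescent signal.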
HCV inhibitor: qHTS Assay for Inhibitors of Hepatitis C Virus (HCV) | Huh7.5.1 HCVcc-Cre infection, luciferase reporter, 44 h | Potency, µM (doses to about 41.8 µM), inactives show at the top dose activity change, negative = inhibition, hits mostly inhibitors | 340,000 compounds, 3.4% hits | AID 651820, 2012; also: % is scaled to controls: 0 for no effect and ±100 for the full control effect
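Infectious HCVcc-Cre (~0.5 moi) was added to cells just after compound, with cells seeded 4 h earlier at 1,000 per well. Luciferase activity after 44 h culture reported infection; substrate was incubated 15 min at room temperature before reading.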
Starred values were filed as active, the others as inactive; i = inactive; u = inconclusive; x = no result given; ! = a repeat was not active; [ ] = dose if it differs, or a comment. Most compounds without a hit are left out; they make up all but 11% or so of the library. Unless noted, calls follow the shape of the dose curve; as a rule, active = well fitted inhibition curve with a large enough effect; inconclusive = small, poorly fitted or top-dose-only effect, or another doubt; inactive = no such curve, though single readings can be large or run the other way. Potency is read from the fitted curve at half-maximal effect.

SMILES	VACV mCherry inh	Pf growth 96h	NS1 inh	VACV Venus inh	Pf growth 48h	HCV inhibitor
CCOc1ccc(-n2c(SCc3ccc([N+](=O)[O-])cc3)nnc2-c2ccccc2)cc1	-12.1%	4.65µM*	13.5%	u	u	-29.7%
O=[N+]([O-])c1ccc2ncnc(N3CCN(Cc4ccc5c(c4)OCO5)CC3)c2c1	x	u	-19.8%	x	u	u
CCCN(CCC)[C@@H]1CCc2cccc(O)c2C1	-21.1%	4.15µM*	0.0%	-19.0%	5.22µM*	-20.1%
O=C(O)CNCC1COc2ccccc2O1 (stereo not drawn)	x	125.6%	-0.1%	x	-0.4%	4.1%
CCn1c(CNC(=O)COc2ccc(C(C)C)cc2)nnc1SCC(=O)Nc1ccc(F)cc1	-21.2%	8.28µM*	-2.2%	-17.6%	x	u
CNC(=S)N(Cc1cccs1)Cc1cc2ccc(OC)cc2[nH]c1=O	-24.7%	u	9.5%	-22.6%	u	0.0%
COc1ccc(NCC(O)Cn2c(C)c(C)c3ccccc32)cc1 (stereo not drawn)	-22.4%	7.38µM*	1.1%	-19.2%	u	u
C/C(=N\NC(=O)c1sccc1C)c1cccnc1	x	1.0%	-0.8%	x	46.9%	10.3%
CCN(CC)C(=S)Oc1c(Cl)cccc1Cl	x	20.2%	7.2%	x	20.3%	23.1%
CN1CCN(c2cc(-c3ccccc3)nc3cc(-c4ccc(F)cc4)nn23)CC1	x	-9.2%	5.1%	-16.7%	x	u
CN(C)c1cccc(C(=O)Nc2cccc(F)c2)c1	-4.3%	-7.2%	-39.5%	-12.9%	-30.6%	0.8%
Cc1ccc(NC(=O)C(C)Oc2ccccc2)cc1S(=O)(=O)N1CCCCCC1 (stereo not drawn)	x	u	x	x	6.57µM*	u
CC(=O)Nc1nnc(SCC(=O)NCC2CCCO2)s1 (stereo not drawn)	i	-7.5%	-1.2%	-11.8%	9.0%	18.5%
CC(C)(C)c1cc(C=C(C#N)C#N)cc(C(C)(C)C)c1O	1µM*!	1.47µM*	-45.3%	u	2.62µM*	u
CC(C)[C@@H](C(=O)N1CCN(Cc2ccc3c(c2)OCO3)CC1)n1nnc2ccccc2c1=O	x	13.1µM*	-10.8%	x	u	u
Cc1ccc(NC(=O)C2CCCO2)cc1[N+](=O)[O-] (stereo not drawn)	i	2.62µM*	-2.4%	u	45.4%	-14.5%
c1ccc(-c2nc(-c3ccccn3)no2)cc1	i	-18.8%	-5.6%	-6.9%	3.2%	-0.8%
O=C(CCN1CCCCC1)Nc1ccc(Br)cc1C(=O)c1ccccc1	i	246.7%	-3.1%	-12.9%	u	u
CC(=O)[C@H]1CC[C@H]2[C@@H]3C=CC4=CC(=O)CC[C@@]4(C)[C@@H]3CC[C@]12C	-13.0%	1.5%	x	u	u	0.562µM*
COCCn1c(-c2ccccc2)cnc1SCC(=O)Nc1cccc2ccccc12	-26.8%	13.1µM*	-0.9%	-24.8%	-23.4%	-6.2%
Cc1ccccc1C1CC(c2ccccc2OC(F)F)Nc2ncnn21 (stereo not drawn)	i	12.8%	-0.5%	-20.3%	u	8.5%
COc1cc(-c2nc(-c3ccccn3)no2)cc(OC)c1OC	-22.8%	60.0%	-13.7%	-14.4%	58.5%	3.98µM*
O=[N+]([O-])c1ccc(C[n+]2c(-c3ccccc3)cc(-c3ccccc3)cc2-c2ccccc2)cc1	i	0.928µM*	x	-4.6%	1.17µM*	10µM*
CCC(C)n1nccc1NC(=O)C(C)Cl (stereo not drawn)	-2.0%	47.4%	x	-12.9%	u	5.0%
Cc1ccccc1OCCC(=O)Nc1cc(S(=O)(=O)N2CCOCC2)ccc1OC(C)C	i	13.1µM*	-6.3%	-13.6%	14.7µM*	u
SMILES	VACV mCherry inh	Pf growth 96h	NS1 inh	VACV Venus inh	Pf growth 48h	HCV inhibitor
O=C(COc1ccccc1)NNC(=S)NC(=O)c1ccc(Cl)cc1Cl	x	u	-42.6%	x	-9.7%	-16.6%
[O-][N+]1=C(c2cccs2)CN(O)C1	-7.3%	1.65µM*	4.9%	2.8%	-1.2%	17.8%
CNC(=O)CSc1nnc(-c2cnccn2)n1C	-13.2%	21.8%	2.8%	-23.5%	12.6%	5.9%
Cc1cc(C)n(-c2nc(Nc3ccccc3C)nc(-n3nc(C)cc3C)n2)n1	x	1.04µM*	27.2%	x	2.33µM*	x
COc1ccc(S(=O)(=O)N2CCCCC2)cc1NC(=O)Cc1cccs1	i	u	x	-18.6%	11.7µM*	-8.2%
NC(=O)c1ccc(S(=O)(=O)N2CCSCC2)cc1	i	10.4µM*	-4.5%	-8.8%	4.8%	-0.2%
CC(Oc1ccc(F)cc1)C(=O)Nc1cc(S(=O)(=O)N2CCCCC2)ccc1N1CCOCC1 (stereo not drawn)	-22.8%	9.28µM*	x	-11.9%	8.28µM*	u
CC1CCCC(C)N1CCNC(=O)CCc1nnc2n(Cc3ccccc3)c(=O)c3ccccc3n12 (stereo not drawn)	-10.3%	11.7µM*	2.6%	2.4%	u	u
Cc1nc2nc[nH]n2c(=O)c1NC(=O)CCc1ccccc1	x	8.4%	8.3%	-0.7%	20.1%	9.9%
COc1ccc(/C=C/c2cc[n+](C)c3ccccc23)cc1OC	-14.9%	x	x	34.7%	x	x
CSc1nc2c(c(=O)n1Cc1ccccc1)SC(C)C2 (stereo not drawn)	-16.6%	-11.9%	-45.7%	-23.4%	11.7µM*	-1.2%
CC1CCC(C(C)C)C(OC(=O)c2ccccc2O)C1 (stereo not drawn)	x	u	x	x	3.5%	x
CCCCCC1C(=O)N2C=C(c3ccccc3)c3ccccc3N2C1=O (stereo not drawn)	-18.9%	x	x	-11.2%	x	28.5%
CCN(CC)CCCNC(=O)c1ccc(N2CCCCC2)c(NS(=O)(=O)c2ccc(C)cc2)c1	x	u	x	x	u	-11.5%
COc1ccc(-n2c(SCC(=O)Nc3cccc4ccccc34)nc(O)cc2=O)cc1	-1.5%[7.34 µM]	0.294µM*	25.0%	-3.8%[7.34 µM]	2.08µM*	23.3%
